Screening results: PubChem, National Center for Advancing Translational Sciences (NCATS)
Shown are actives, neighbours in structure and some others; about 9.5% of the full set was active somewhere.
ALDH1A1 block – inhibitors of human aldehyde dehydrogenase 1A1; P00352; Purified ALDH1A1, NADH fluorescence, propionaldehyde substrate; Potency, µM (top dose mostly 75.3 µM), inactives show at the highest dose activity, negative = inhibition, hits mostly inhibitors; 220,000 tested, 7.3% active; active means well fitted inhibition curve with a large enough effect, not every such curve was filed as active; inconclusive means small, poorly fitted or top-dose-only effect, or another doubt; inactive means no such curve, though single readings can be large or run the other way;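 further: plate controls were no enzyme wells and a reference inhibitor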
NPSR antagonist – neuropeptide S receptor (human) antagonism, cAMP; Q6W5P4; CHO-NPSR cells, cAMP TR-FRET, antagonist mode; Potency, µM (highest dose often 38.3 µM), for the others: at the highest dose activity change, negative = inhibition, hits mostly inhibitors; 220,000 tested, 1% active; AID 1461; further: nearly all actives have a fitted effect of over 50% in size
Target sequence (Q6W5P4 whole entry, looked up): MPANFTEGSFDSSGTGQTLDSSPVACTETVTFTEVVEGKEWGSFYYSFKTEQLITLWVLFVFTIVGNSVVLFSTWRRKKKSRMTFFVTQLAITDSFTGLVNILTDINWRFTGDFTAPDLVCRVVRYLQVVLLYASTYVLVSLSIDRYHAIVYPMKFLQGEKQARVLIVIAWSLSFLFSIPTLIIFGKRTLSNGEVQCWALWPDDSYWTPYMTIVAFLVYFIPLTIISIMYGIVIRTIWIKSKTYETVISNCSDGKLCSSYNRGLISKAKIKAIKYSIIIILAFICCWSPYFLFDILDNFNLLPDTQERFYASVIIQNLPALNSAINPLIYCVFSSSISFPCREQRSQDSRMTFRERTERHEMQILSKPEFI
Tau fluor counter – counter-screen for tau fibril formation inhibitors. 280,000 tested, 0.93% active. AID 1463. tau K18 P301L Alexa594 fluorescence, heparin fibrillization. Potency, µM (top dose mostly 57.7 µM), for inactives: top-dose activity change, negative = decrease; further: nearly all actives have a fitted effect of over 55% in size
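Human tau K18 P301L (15 uM unlabeled, 0.24 uM Alexa 594-labeled) in 100 mM sodium acetate pH 7 with 20 uM heparin, 6 hr at 37 C. ThT 30 uM added, 1 hr ambient; Alexa 594 FP and total fluorescence read at 555/632 nm.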
Tau fibril ThT – tau fibrillization inhibition (ThT binding) | recombinant tau K18 P301L (four-repeat tau fragment), heparin-induced fibrillization, ThT fluorescence | Potency, µM (highest dose often 57.4 µM), for inactives: at the highest dose activity, negative = inhibition, hits mostly inhibitors | 270,000 tested, 2.1% active | AID 1460; further: nearly all actives have a fitted effect of over 55% in size
Target sequence (P10636 561-689 P618L limits assumed): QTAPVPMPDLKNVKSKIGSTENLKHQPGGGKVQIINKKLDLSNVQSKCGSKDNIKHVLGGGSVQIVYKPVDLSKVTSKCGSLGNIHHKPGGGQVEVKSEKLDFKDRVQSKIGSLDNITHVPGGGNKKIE
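Aggregation was driven by heparin (20 uM final) acting on recombinant tau […] bearing P301L in 100 mM sodium acetate pH 7; fibrils were detected with Thioflavin T.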
HPGD inh – inhibitors of human 15-hydroxyprostaglandin dehydrogenase (HPGD); purified HPGD, NADH fluorescence kinetic, PGE2 substrate; Potency, µM, without a hit: top-dose activity change, negative = inhibition, usual class: inhibitors; 150,000 tested, 4.3% active; active means well fitted inhibition curve with a large enough effect, not every such curve was filed as active; inconclusive means small, poorly fitted or top-dose-only effect, or another doubt; inactive means no such curve, though single readings can be large or run the other way
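20 nM HPGD preincubated 15 min at room temperature with compound in 50 mM Tris-HCl pH 8, 0.01% Tween 20. Started with 1 mM NAD+ and 30 uM prostaglandin E2; NADH fluorescence (360/450 nm) read 5 times over 30-s intervals, last minus first.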
Tau fibril FP – inhibitors of human tau fibril formation; P10636; K18 P301L tau heparin fibrillization, Alexa594 FP, 6 h; Potency, µM (doses to about 57.7 µM), for inactives: at the top dose activity, negative = inhibition, usual class: inhibitors; 280,000 tested, 0.39% active; AID 1468; further: nearly all actives have a fitted effect of over 55% in size
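Human K18 P301L fragment (15 uM unlabeled plus 0.24 uM Alexa 594-labeled) in 100 mM sodium acetate pH 7 with compound, aggregation induced by 20 uM heparin for 6 hr at 37 C. ThT (30 uM) added for 1 hr, then Alexa 594 FP read.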
The depositor's hits bear a star; ? = inconclusive; . = not tested or not shown; [ ] = another dose, or the depositor's remark. Unless noted, the call rests on the fitted dose curve; in most records, active means well fitted curve in the direction sought with a large enough effect; inconclusive means small, poorly fitted or top-dose-only effect, or another doubt; inactive means no such curve, though single readings can be large; an effect the other way counts as inactive or inconclusive. Unless noted, on the % scale 0 is the no-effect control and ±100 the full control effect; potency means the concentration at half of the fitted maximal effect.

SMILES	ALDH1A1 block	NPSR antagonist	Tau fluor counter	Tau fibril ThT	HPGD inh	Tau fibril FP
Cn1c(SCC(=O)N/N=C/C=C\c2ccco2)nc2ccccc21	6µM*	-29%[46.1 µM]	3%	-2%	20µM*	-4%
C/C(N)=C(/C#N)C(=O)CSc1nc2ccccc2c(=O)n1Cc1ccc(F)cc1	0%	?	?	-15%	.	?
Cc1ccccc1NC(=O)CSc1nnc(-c2ccco2)c(-c2ccco2)n1	1.3µM*	-21%[46.1 µM]	?	7.9µM*	8.9µM*	8.9µM*
O=C(OC(C(=O)NCc1ccc2c(c1)OCO2)c1ccc(Cl)cc1)c1ccco1 (stereo unspecified)	14µM*	-24%[46.1 µM]	-25%	-6%	28µM*	-4%
O=C1[C@@H]2[C@H]3[C@H](O)[C@H](O)C/C(=N/OCc4ccccc4)[C@H]3CC[C@H]2C(=O)N1c1ccc(F)cc1F	11%[13.5 µM]	.	-7%[11.6 µM]	-6%[11.5 µM]	.	-6%[11.6 µM]
Cc1cc(C)cc(NC(=O)Cn2nnc3ccccc3c2=O)c1	-10%	6%	-13%	-11%	.	-5%
COC(=O)c1ccc(CNC(=O)c2nc(Cn3nc(C)c(Br)c3C)no2)cc1	.	.	-28%	?	.	-5%
N#CCc1nc(CSc2nc3ccccc3s2)cs1	?	-5%[46.1 µM]	0%	-1%	25µM*	-1%
Fc1cccc(NC(=S)Nc2cccnc2)c1	-9%	23%	-2%	-2%	.	0%
CN(C)Cc1cc(O)c(CN(C)C)cc1O	?	5%	?	7.1µM*	.	?
CCO[C@H]1O[C@@H]([C@H](COCc2ccccc2)OCc2ccccc2)[C@@H](OCc2ccccc2)[C@H]1O	-4%[20.9 µM]	.	.	.	0%	.
N#C/C(=C\c1ccc(O)c(O)c1)C(=O)NCCc1ccccc1	?	-19%[46.1 µM]	?	?	25µM*	12%
COc1ccccc1-c1nccc(NCc2cccc(C)c2)n1	?	.	-16%	-7%	-7%	-4%
O=C(Nc1ccc2ccccc2c1)c1cn(-c2ccccc2)nc1-c1cccs1	?	-21%[46.1 µM]	?	-2%	?	?
CCN(CC)S(=O)(=O)c1ccc(OC)c(NC(=S)Nc2cccc(C)c2)c1	11µM*	-6%	?	2%	-14%	?
O=C(CSc1nc2ccccc2c(=O)n1Cc1ccco1)NCc1ccco1	25µM*	-2%[46.1 µM]	7%	-7%	-21%	-14%
Cc1cc(Nc2ccccc2Br)n2nc(C)nc2n1	3%	18%	-4%	-3%	?	-7%
COc1c(Cl)cc(C(=O)NN)cc1Cl	2.2µM*	-11%	-1%	-8%	.	-8%
O=c1[nH]c(CN2CCCCC2)nc2ccccc12	-4%	0%[46.1 µM]	1%	5%	-8%	-2%
CCOc1ccc2nc(SCC(=O)N3CCN(C(=O)c4ccco4)CC3)sc2c1	?	-13%[46.1 µM]	-6%	-15%	-24%	8%
CC(=O)Nc1ccc2nc(NC(=O)c3ccc([N+](=O)[O-])s3)sc2c1	3%	25%	?	1.1µM*	.	-6%
CC1(C)CC[C@]2(C(=O)O)CC[C@]3(C)C(=CCC4[C@@]5(C)CC[C@H](O)C(C)(C)C5[C@H](O)C[C@]43C)C2C1 (stereo partly specified)	0%	.	-5%	-18%	-3%	2%
O=C(O)/C=C/C(=O)NNC(=O)c1cccc(Br)c1	20µM*	12%	-5%	?	-2%	7%
Cc1cc(S(=O)(=O)Nc2ccc(N(C)C)cc2)c(C)s1	3%	-16%[46.1 µM]	-22%	-3%	-24%	7%
O=C(c1nn2c(C(F)(F)F)cc(-c3ccco3)nc2c1Br)N1CCCc2ccccc21	7.9µM*	?	?	?	-26%	?
CC1CCCN(C(=O)c2ccc(CSc3nc4ccncc4n3Cc3ccccc3)cc2)C1 (stereo unspecified)	.	.	-12%	-14%	.	9%
O=C(c1ccccc1)N1CCN(c2ccc(Cl)cc2)CC1	14µM*	-7%[46.1 µM]	-9%	-14%	-28%	-1%
CCCCn1c(SCC(=O)NCc2ccco2)nnc1-c1ccco1	20µM*	-14%[46.1 µM]	1%	-10%	-24%	-1%
